The campaign covered roughly 2,500 compounds. About 1,100 (44%) were called active.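 Rule for the calls: active = inhibition above 50% at 4 µM in the single-point screen; inactive = inhibition of 50% or less.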 So high a share suggests a set chosen from earlier hits. Some of the results follow.
test: blockers of TNF-a NF-kB luciferase induction – cell-based, HEK293T NF-kB-Luc, luminescence, selectivity assay for NOD1/NOD2 signaling inhibitor project, primary screen (AID 1852); details: TNF-a induced, 14 h, at 4 µM, hits give high values

inhibition, inactive:
COc1ccc(NS(=O)(=O)c2ccc(-c3cnc(C4CC4)o3)cc2)cc1OC 38.9%, Cn1c(=NC(=O)CCl)sc2ccccc21 37.1%, O=c1c2cc([N+](=O)[O-])ccc2nc(CN2CCN(c3ccccn3)CC2)n1-c1ccccc1F 2.4%, COc1ccc(OC)c(S(=O)(=O)N2CCN(c3ccccc3OC)CC2)c1 5%, O=C(CN1CCN(Cc2ccccc2)CC1)N1N=CCC1c1ccccc1 (stereo unspecified) 21.7%, NC(=O)c1c(NC(=O)c2ccc([N+](=O)[O-])o2)sc2c1CCCC2 -24.9%, COc1ccccc1N(C)S(=O)(=O)c1ccc(C(=O)Nc2ccc(N3CCOCC3)cc2)cc1 35.4%, COc1ccc(C(=O)O/N=C(\N)c2ccc(Br)cc2)cc1 -10.5%, Oc1c(Br)cc(Br)cc1/C=N/Nc1ccc(Cl)nn1 44.5%, O=C1c2cccc(OCC(=O)N3CCCc4ccccc43)c2CCN1Cc1ccc(Br)cc1 -77.8%, O=C(Nc1ccc(Cl)c(Cl)c1)OCc1cnc(Cl)s1 -13.5%, CCCc1nc(SCC(=O)N2CCC(Cc3ccccc3)CC2)c2c(=O)n(C)c(=O)n(C)c2n1 -11.3%, CCOc1ccc(NC(=O)Nc2nc(SCC)ns2)cc1 12.2%, Cc1cc(Cl)ccc1OCC(=O)Nc1ccccc1NS(=O)(=O)c1cccs1 21.7%, CCN1CCN(Cc2ccc(NC(=O)c3ccc(C)c(/C=C/c4cnc(Nc5cc(N6CCNCC6)nc(C)n5)cn4)c3)cc2C(F)(F)F)CC1 -16%, C/C=C/Cn1c(SCCCc2ccccc2)nc2c1c(=O)[nH]c(=O)n2C 5.5%, O=C(Oc1c(-c2ccccc2)c(=O)n2c3c(cccc13)CC2)c1ccc(F)cc1 49.3%, Cc1cc(C(=O)CSc2nnc(-c3ccco3)o2)c(C)n1-c1ccc2c(c1)OCCO2 10.1%, Cc1cc(-c2n[nH]c(=S)n2/N=C/C(Br)=C/c2ccccc2)n[nH]1 23.7%, COCCN(CCOC)S(=O)(=O)c1ccc(C(=O)Nc2nc(C)c(C(C)=O)s2)cc1 -3.7%, CCCNc1c(NS(=O)(=O)c2ccc(Br)cc2)c(=O)oc2ccccc12 11.2%, CN(C)S(=O)(=O)c1cc(NC(=O)CSc2nn(-c3ccc(Cl)cc3)c(=S)s2)ccc1Cl -20.5%, Cc1ccc2c(c1)-c1ncc(C(=O)c3cc(Br)ccc3O)cc1CO2 36.7%, COc1cc(/C=C2\C(=N)N3N=C(S(C)(=O)=O)SC3=NC2=O)ccc1OCCOc1ccccc1C -26.4%, Cc1ccc(C(=O)c2cnc3cc4c(cc3c2S(=O)(=O)c2ccccc2)OCCO4)cc1 -56.6%, COc1ccc(CNc2nc3c(c(=O)n(Cc4ccc(Br)cc4)c(=O)n3C)n2C)cc1 15.5%, COc1ccc(/C=C/c2cc(-c3ccc(C)cc3)o[n+]2C)cc1 30.9%, C=C(C(=O)c1ccccc1)C(CC(=O)c1ccccc1)c1ccccc1 (stereo unspecified) -23.3%, O=C1C=C(c2ccccc2)C[C@H](c2cccs2)[C@H]1n1nnc([N+](=O)[O-])n1 35.8%, CCc1cccc(NS(=O)(=O)c2csc(C(N)=O)c2)c1 23.5%, O=C(O)c1ccc(N/N=C/c2ccc3nccnc3c2)cc1 48.6%, CCOC(=O)c1ccc(NC(=O)c2ccc(CN3CCc4ccccc4C3)cc2)cc1 46.3%, Cc1ccc(-c2csc(N3CCC(NS(=O)(=O)c4ccc5c(c4)OCCO5)CC3)n2)cc1 48.7%, Cc1cccc(N2CCN(C(=O)Cc3cn(C)c4ccccc34)CC2)c1C -31.6%, Cc1cc(C)nc(OC(C(=O)O)C(OCCc2ccccc2)(c2ccc(F)cc2)c2ccc(F)cc2)n1 (stereo unspecified) -13.2%, Cn1c(N2CCN(c3ccccn3)CC2)nc2c1c(=O)n(Cc1ccc(Cl)cc1)c(=O)n2C 17.7%, Cn1cc(S(=O)(=O)N2CCc3ccccc32)cc1C(=O)NC(C)(C)C 38.6%, c1ccc(CCCNc2ncccn2)cc1 19%, Fc1ccc(F)c(CNc2ncnc3cc(Cl)ccc23)c1 8.3%, Cc1ccc(NS(=O)(=O)c2ccc(-n3cccn3)cc2)c(C)c1 40.7%, COc1ccccc1N1CCN(C(=O)c2sc3ncnc(N4CCN(c5ccccn5)CC4)c3c2C)CC1 -30.1%, CC(=O)Nc1ccc(C(=O)Nc2nc(-c3cc(C)n(Cc4ccccc4)c3C)cs2)cc1 20.1%, COc1cc(CNc2ccc3[nH]c(=O)[nH]c3c2)ccc1OCc1cccc(C)c1 44.3%, COc1ccc(C(C)=O)cc1COC(=O)c1cc2ccccc2cc1O 12.5%, CCCCn1c(SCC(=O)N2CCN(c3ccccc3)CC2)nc2ccsc2c1=O 28.9%, CCc1nc(SCC(=O)N2c3ccccc3CC2C)c2c(C)c(C)sc2n1 (stereo unspecified) -10%, CN(C)S(=O)(=O)c1ccc(C(=O)Nc2nc(-c3cc4ccccc4o3)cs2)cc1 36.3%

inhibition, active:
CCc1nnc(NC(=O)c2nc(S(=O)(=O)Cc3ccc(C)cc3)ncc2Cl)s1 71.9%, COc1ccccc1-c1nnc(Sc2nc([N+](=O)[O-])nn2C)o1 54.9%, COc1cc(C)ccc1OCCCOc1ccccc1Cl 90.6%, COc1ccc(-c2n(CC(=O)OC3CC(C)CCC3C(C)C)c3ccccc3[n+]2C)cc1 (stereo unspecified) 74.8%, CCC(=O)NC(/C=C/c1ccccc1)c1cc([N+](=O)[O-])c2cccnc2c1O (stereo unspecified) 81.6%, Cc1cc(C)c(C(=O)/C=C/c2cccc3ccccc23)c(=O)[nH]1 92.8%, Cc1cnc(NC(=O)C2CC(=O)N(c3cccc(Cl)c3)C2)s1 (stereo unspecified) 92.4%, COc1ccccc1-c1cc(C(F)(F)F)nc(S(=O)(=O)CCCC(=O)N2CCOCC2)n1 51.1%, O=C(NC1CCCCC1)C(c1cccnc1)N(C(=O)CCl)c1ccc(F)cc1 (stereo unspecified) 69.8%, O=C(CCCN1C(=O)/C(=C/c2ccccc2Cl)SC1=S)NNC(=O)c1ccc(Cl)cc1 76.9%, CCCCCCCCCCn1ccc(=N)cc1 83.1%, Fc1ccc(NC(=S)Nc2nccs2)cc1 73.6%, CC(C)(C)OC(=O)NCC(=O)Oc1cc2oc(=O)cc(-c3ccccc3)c2cc1Cl 58%, O=C(O)CCSc1nnc(-c2ccc3c(c2)OCO3)o1 64.7%, CC(=O)N(Cc1ccc(F)cc1)C1=C(NCc2ccccc2)C(=O)c2ccccc2C1=O 91.2%, COc1cccc(-n2nnnc2S(C)(=O)=O)c1 79.5%, Cc1nc2ccc(NC(=O)c3cc(S(=O)(=O)N(C)c4ccccc4)ccc3Cl)cc2s1 54.6%, O=C(CCl)N1N=C(c2cccs2)CC1c1ccco1 (stereo unspecified) 55.2%, O=C(N/N=C/c1c(O)ccc2ccccc12)c1ccc(CO)nc1 96.6%, Cc1ccc(S(=O)(=O)Nc2ccccc2C(=O)Nc2nc(-c3ccc(F)cc3)cs2)cc1 79.9%, Cc1csc2ncnc(N3CCN(C(=O)Nc4ccc(OC(F)(F)F)cc4)CC3)c12 102%, O=S(=O)(c1ccc(N=C2NN=C(c3cc(F)ccc3F)CS2)cc1)N1CCOCC1 77.4%, Cc1c(C#N)c(NC(=O)CCl)n(Cc2ccccc2)c1C 95.9%, CNC1=C(N(C(C)=O)c2ccc(Br)cc2)C(=O)c2ccccc2C1=O 98.3%, O=C(CCl)N(Cc1cc(=O)[nH]c2ccccc12)c1ccccc1 99.9%, COc1cc(/C=N/NC(=O)c2cc(-c3ccc4c(c3)OCO4)n[nH]2)ccc1O 55.4%, CCOC(=O)/C=C/S(=O)(=O)c1ccc(NC(C)=O)cc1 64%, C/C(=N\NC(=O)c1ccc(F)cc1)c1ccccn1 106%, Cc1[nH]c2ccccc2c1C(=O)CCl 95.3%, COCCn1c(=S)[nH]c2cc(C(=O)N3CCCC(C)C3)ccc2c1=O (stereo unspecified) 94.8%, Cc1ccc(C)c(N2CCN(C(=O)CCCCCn3c(=S)[nH]c4ccc(N5CCOCC5)cc4c3=O)CC2)c1 96.5%, CCOC(=O)c1sc(NC(=O)CSc2nc3c(cc2C#N)CCCCCC3)c(C#N)c1C 52.1%, Cc1ccc(C(=O)Nc2ccccc2C(=O)O)cc1S(=O)(=O)Nc1ccccc1 76.6%, O=[N+]([O-])c1cc(S(=O)(=O)Nc2cccc(C(F)(F)F)c2)ccc1-n1nnc2ccccc21 68.7%, Cc1cc(N2CCOCC2)c2c(N)c(Br)cc(C)c2n1 80.6%, O=C(Nc1ccccc1C(=O)Nc1nnc(C(F)(F)F)s1)c1ccccc1Cl 86.7%, CCCCCCCCCn1c2c(c(=N)c3c1CCC3)CCCC2 91.2%, O=C(CSc1nc2ccccc2c(=O)n1Cc1ccccc1)Nc1ccc(Br)cc1C(=O)O 53.2%, Cn1nccc1C(=O)N/N=C/c1c(O)ccc2ccccc12 66.6%, Nc1nc(N)c2cc(Sc3ccc4ccccc4c3)ccc2n1 51.9%, Cc1ccc(C(=O)N/N=C/c2c(O)ccc3ccccc23)cn1 73.2%, Cc1ccc2[nH]c3c(N4CCc5ccccc5C4)ncnc3c2c1 83.8%, O=C(Nc1nc(-c2ccccn2)cs1)c1cc(Cl)ccc1[N+](=O)[O-] 105%, CCN1/C(=C/c2sc(-c3ccccc3C)c[n+]2C)Sc2ccccc21 95.5%, NC(=S)Nc1cccc2cn[nH]c12 75.7%, COc1ccc2cc(C(N)=O)c(=Nc3ccc(C)cc3)oc2c1 62.3%, COc1cc(Cl)c(C)cc1NC(=O)CN(C)Cc1cccc(OC)c1OC 57.5%, Brc1ccc2ncnc(Nc3cccc4ccccc34)c2c1 104%, COc1ccc(-c2nnc(NC(=O)c3ccc(F)cc3)o2)cc1 102%
